# Data: PubChem BioAssay (NCATS)
# Records with an inconclusive call do not appear. Entries that show only a call come without a potency. The source made the active and inactive calls. The call rests on the fitted dose curve; in most records, active means well fitted inhibition curve with a large enough effect; inconclusive means small, poorly fitted or top-dose-only effect; inactive means flat fitted curve, though single readings scatter.
# Molecular target: Glutathione peroxidase 1 (Homo sapiens) (UniProt P07203)
# Sequence (P07203 whole entry, looked up): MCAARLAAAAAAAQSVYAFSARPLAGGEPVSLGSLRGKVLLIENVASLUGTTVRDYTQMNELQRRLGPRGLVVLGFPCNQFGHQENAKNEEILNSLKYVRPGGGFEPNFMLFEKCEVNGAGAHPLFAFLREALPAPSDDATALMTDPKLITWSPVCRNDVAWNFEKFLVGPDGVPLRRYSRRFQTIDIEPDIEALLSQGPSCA
# Experiment: Primary qHTS Assay for Inhibitors of Recombinant Selenoprotein Glutathione Peroxidase 1 (GPX1) (AID 1845191); further: nearly all actives have a fitted effect of over 65% in size
# Conditions: recombinant GPX1, GR-coupled NADPH fluorescence, 15 min; series mostly up to 48.8 µM
# Outline: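 GR-coupled assay: compounds preincubated 30 min at room temperature with GPX1, then reaction started with CHP; final 10 nM GPX1, 1 mM GSH, 0.5 mM CHP, 0.5 mM NADPH, 100 nM GR, 0.01% BSA, pH 7.5 Tris buffer. NADPH fluorescence (340/450 nm) read at 0 and 15 min.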
# Potency means the concentration at half of the fitted maximal effect.
row,Structure (SMILES),Potency
1,COC1(c2sc3c(N4CCOCC4)nc(-c4cnc(N)nc4)nc3c2C)COC1,inactive
2,CS(=O)(=O)c1ccc([C@@H](C[C@H]2CCC(=O)C2)C(=O)Nc2cnccn2)cc1Cl,inactive
3,CC(CCc1ccccn1)(CCc1ccccn1)C(=O)c1ccccc1,inactive
4,CNC(=O)c1c(C)oc2cc(Oc3ncnc4cc(OC)c(OC)cc34)ccc12,inactive
5,c1nc(NCC2CCOC2)c2cc(-c3ccc4c(c3)OCO4)ccc2n1 (stereo not given),inactive
6,COc1cc2ncnc(Sc3nnc(C)s3)c2cc1OC,inactive
7,N#Cc1cccc(CN2CCC(N(Cc3cccnc3)C(=O)Nc3ccccc3-c3ccccc3)CC2)c1,inactive
8,COCc1c(-c2ccc(NC(=O)Nc3cc(C(F)(F)F)ccc3F)c(F)c2)c2c(N)ncnn2c1CN1CCOCC1,inactive
9,Cc1cc(-c2ccc(/C=C3\SC(=Nc4ccc(Cl)c(C(=O)O)c4)NC3=O)o2)c([N+](=O)[O-])cc1C,20.2 µM (active)
10,NC1CCCN(c2c(/C=C3\SC(=O)NC3=O)cccc2-c2ccccc2)C1 (stereo not given),inactive
11,OCC(O)CCO/N=C1/C(c2c(O)[nH]c3ccccc23)=Nc2ccccc21 (stereo not given),inactive
12,CCOC(=O)N1CCN(C(=O)Cn2sc3nc(C)cc(C)c3c2=O)CC1,inactive
13,Cn1cc(-c2cc(Oc3cc(F)c(NC(=O)C4(C(=O)Nc5ccccc5)CC4)cc3F)ccn2)cn1,inactive
14,Oc1cccc(Nc2ccnc3cc(-c4cccc(CN5CCOCC5)c4)sc23)c1,inactive
15,COc1cc(OC)cc(N(CCNC(C)C)c2ccc3ncc(-c4cnn(C)c4)nc3c2)c1,inactive
